Experimental data: PubChem BioAssay (Tox21)
Inconclusive results are not listed. Unmarked numbers belong to inactive results. Active and inactive are the calls of the source. The call rests on the fitted dose curve.

system: not listed separately; assay: qHTS assay to identify small molecule agonists of the AP-1 signaling pathway (AID 1159526); conditions: ME-180 (cervical carcinoma) AP-1-bla reporter, beta-lactamase FRET ratio, 5 h; series mostly up to 76.8 µM; activation: at the top concentration
On the % scale 0 is the no-effect control and ±100 the full control effect.

Structure (SMILES)	activation	Potency
CC(=O)[C@H]1CC[C@H]2[C@@H]3CCC4=CC(=O)CC[C@]4(C)[C@H]3CC[C@]12C	18.5%	
COC(=O)c1ccccc1OC	-4.81%	
c1cnccn1	-15.7%	
COc1cc2nc(N3CCN(C(=O)c4ccco4)CC3)nc(N)c2cc1OC	3.7% [at 15.8 µM]	
O=[N+]([O-])c1ccc(F)c(Cl)c1	-2.09%	
CCCC[P+](C)(CCCC)CCCC	-0.129%	
Cc1nc2n(c(=O)c1CCN1CCC(c3noc4cc(F)ccc34)CC1)CCCC2	-7.91% [at 35.3 µM]	
O[C@@H]([C@H](O)[C@H](O)CBr)[C@H](O)CBr	2.98%	
Cc1ccc(O)c(O)c1	-1.46%	
O=C(O)c1ccc2cc(C(=O)O)ccc2c1	-8.51%	
CCCCCCOC(=O)C(C)CC (stereo unspecified)	-0.107%	
O=[N+]([O-])c1ccc(O)cc1C(F)(F)F	0.981%	
O=c1[nH]c2ccccc2n1CCCN1CCN(C(c2ccccc2)c2ccccc2)CC1	12.1% [at 35.3 µM]	
C=Cc1cccc(C)c1		inactive
O=C(/C=C/c1ccc(O)c(O)c1)O[C@@H](C(=O)O)[C@@H](OC(=O)/C=C/c1ccc(O)c(O)c1)C(=O)O	-7.73%	
CCc1cccc(CC)c1NC(=O)CN(CC(=O)O)CC(=O)O	3.92% [at 35.3 µM]	
CCCc1ccc(OCC(=O)N2CCN(C(=O)COc3ccc(CCC)cc3OC)CC2)c(OC)c1	4.54% [at 35.3 µM]	
CCCCCCCC	4.61%	
CC(C)CCOC(=O)/C=C/c1ccccc1	25.5%	
COc1ccc(-c2coc3cc(O)ccc3c2=O)cc1	-0.167%	
Cc1ccc(-c2ccccc2)cc1	-3.63%	
C/C=C/C=C/COC(=O)C(C)C	7.81%	
CCCCCCCCCCOC(=O)c1ccccc1C(=O)OCCCCCCCC	3.87%	
C=CC(C)(CCC=C(C)C)OC=O (stereo unspecified)	4.78%	
CC(CO)Oc1ccccc1 (stereo unspecified)	-1.71%	
O=C(O)c1cc(=O)c2ccccc2o1	1.54% [at 35.3 µM]	
CC(=O)c1ccc(C(C)=O)cc1	-0.198%	
CC[N+](CC)(CC)CCOC(=O)C(C1CCCC1)C1CCCC1	0.976% [at 35.3 µM]	
CC(C)(C)CC(C)(C)c1ccc(Nc2ccc(C(C)(C)CC(C)(C)C)cc2)cc1	15.6% [at 6.97 µM]	
NC(=O)c1cccc([N+](=O)[O-])c1	-1.2%	

biological target: Retinoic acid receptor RXR-alpha (Homo sapiens) (UniProt P19793); assay: qHTS assay to identify small molecule agonists of the RXR signaling pathway (AID 1159527); conditions: HEK293T RXRa-UAS-bla, beta-lactamase ratio, 16 h; series mostly up to 76.8 µM; activation: at the top concentration; further: nearly all actives have a fitted effect of over 35% in size
In short: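 Read-out: beta-lactamase FRET ratio (405 nm excitation, 460 and 530 nm emission) after 2 hr substrate loading at room temperature. Cells were RXR-alpha-UAS-bla HEK 293T treated with compounds for 16 hr in 2% charcoal-stripped FBS medium.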

Sequence of Retinoic acid receptor RXR-alpha (Homo sapiens) (P19793 whole entry, looked up): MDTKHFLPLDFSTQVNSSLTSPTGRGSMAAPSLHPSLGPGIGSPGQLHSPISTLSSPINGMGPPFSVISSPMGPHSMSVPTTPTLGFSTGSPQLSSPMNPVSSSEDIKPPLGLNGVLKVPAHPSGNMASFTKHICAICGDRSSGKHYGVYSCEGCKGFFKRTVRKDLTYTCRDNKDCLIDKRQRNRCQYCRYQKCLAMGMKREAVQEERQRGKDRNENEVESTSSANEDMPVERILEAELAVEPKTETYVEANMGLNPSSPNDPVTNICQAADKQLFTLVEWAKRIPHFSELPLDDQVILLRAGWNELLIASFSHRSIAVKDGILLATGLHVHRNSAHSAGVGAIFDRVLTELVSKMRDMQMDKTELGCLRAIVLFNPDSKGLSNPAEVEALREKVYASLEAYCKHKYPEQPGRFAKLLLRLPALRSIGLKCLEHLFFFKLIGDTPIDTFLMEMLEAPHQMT

Structure (SMILES)	activation	Potency
COC(=O)c1ccccc1OC	10.8%	
c1cnccn1	-8.2%	
COc1cc2nc(N3CCN(C(=O)c4ccco4)CC3)nc(N)c2cc1OC	-11.7% [at 15.8 µM]	
O=[N+]([O-])c1ccc(F)c(Cl)c1	2.62%	
CCCC[P+](C)(CCCC)CCCC	2.86%	
Cc1nc2n(c(=O)c1CCN1CCC(c3noc4cc(F)ccc34)CC1)CCCC2	-6.41% [at 35.3 µM]	
O[C@@H]([C@H](O)[C@H](O)CBr)[C@H](O)CBr	9.96%	
[Cu+]	-9.95%	
Cc1ccc(O)c(O)c1	-19%	
O=C(O)c1ccc2cc(C(=O)O)ccc2c1	15.6%	
CCCCCCOC(=O)C(C)CC (stereo unspecified)	-4.76%	
C=Cc1cccc(C)c1		inactive
O=C(/C=C/c1ccc(O)c(O)c1)O[C@@H](C(=O)O)[C@@H](OC(=O)/C=C/c1ccc(O)c(O)c1)C(=O)O	7.99%	
CCc1cccc(CC)c1NC(=O)CN(CC(=O)O)CC(=O)O	4.24% [at 35.3 µM]	
CCCCCCCC	9.66%	
CC(C)CCOC(=O)/C=C/c1ccccc1	0.495%	
Oc1cc(Cl)cc(Cl)c1Cl	-8.77%	
Cc1ccc(-c2ccccc2)cc1	-2.67%	
CCCCCCCCCCOC(=O)c1ccccc1C(=O)OCCCCCCCC	-0.0207%	
C=CC(C)(CCC=C(C)C)OC=O (stereo unspecified)	-1.65%	
CC(CO)Oc1ccccc1 (stereo unspecified)	-15.6%	
O=C(O)c1cc(=O)c2ccccc2o1	0.665% [at 35.3 µM]	
CC(=O)c1ccc(C(C)=O)cc1	1.26%	
CC[N+](CC)(CC)CCOC(=O)C(C1CCCC1)C1CCCC1	-11.5% [at 35.3 µM]	
CC(C)(C)CC(C)(C)c1ccc(Nc2ccc(C(C)(C)CC(C)(C)C)cc2)cc1	3.93% [at 6.98 µM]	
NC(=O)c1cccc([N+](=O)[O-])c1	-7.59%	
